The record followed here is PubChem BioAssay (EPA / NIEHS).

Records with an inconclusive call do not appear. Calls of active or inactive are those of the source. Rule for the calls, unless noted: active = hit-call score of the fitted dose curve at least 0.9, where 1 is the maximum; inconclusive = response in the unintended direction; inactive = score below 0.9.

Experiment [1] can be described thus: ATG_M_61_CIS: Attagene CIS-FACTORIAL HepG2 Assay for M61 Transcription Factor (Internal Marker) (AID 2282937; active = hit-call score of the fitted dose curve at least 0.9, where 1 is the maximum; inactive = score below 0.9). The settings on record: HepG2 Attagene CIS-FACTORIAL M61 internal marker reporter; actives raise or lower the signal. The procedure, abridged: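 Transfect HepG2 with MRTUs; dose 24 h; isolate RNA; reverse-transcribe with DNase I treatment; PCR-amplify, FAM-label and cut with HpaI for 2 h at 37 C; resolve by CE. Bidirectional fitting against DMSO.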

Experiment [2] in a line: ATG_EGR_CIS: Attagene CIS-FACTORIAL HepG2 Assay for human Early Growth Response 1 (EGR1) (AID 2282938; active = hit-call score of the fitted dose curve at least 0.9, where 1 is the maximum; inactive = score below 0.9). To be noted: HepG2 Attagene CIS-FACTORIAL EGR reporter mRNA; actives raise or lower the signal. The procedure, abridged:
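After a 24 h treatment of transiently transfected HepG2 cells, total RNA was reverse-transcribed and reporter sequences PCR-amplified, labelled and run on capillary electrophoresis. Reporters sit under cis-regulatory promoters sensing endogenous factors.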

A short description of experiment [3]: ATG_GRE_CIS: Attagene CIS-FACTORIAL HepG2 Assay for human Glucocorticoid Response Elements (GRE) (AID 2282947; active = hit-call score of the fitted dose curve at least 0.9, where 1 is the maximum; inactive = score below 0.9). To be noted: HepG2 GRE cis-reporter, Attagene multiplex mRNA; actives raise or lower the signal. The essentials: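 HepG2 cells transiently transfected with multiple cis-promoter reporter units measure endogenous TF activity; 24 h compound exposure. Reporter mRNA quantified by RT-PCR, FAM labelling, HpaI digestion and capillary electrophoresis; bidirectional fit vs DMSO baseline.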

A short description of experiment [4]: ATG_RORE_CIS: Attagene CIS-FACTORIAL HepG2 Assay for human RAR-related Orphan Receptor Element (RORE) (AID 2282959; active = hit-call score of the fitted dose curve at least 0.9, where 1 is the maximum; inactive = score below 0.9). The settings on record: HepG2 Attagene cis-factorial RORE reporter, mRNA; actives raise or lower the signal. The procedure, abridged:
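A 24-hour exposure of transfected HepG2 hepatoma cells precedes RNA isolation and reporter RT-PCR. Labeled products are digested with HpaI and resolved by capillary electrophoresis, with gain or loss of signal scored relative to DMSO.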

The nature of experiment [5]: ATG_TGFb_CIS: Attagene CIS-FACTORIAL HepG2 Assay for human Transforming Growth Factor (TGF) (AID 2282967; active = hit-call score of the fitted dose curve at least 0.9, where 1 is the maximum; inactive = score below 0.9). To be noted: HepG2 Attagene CIS TGFb reporter, mRNA transcription; actives raise or lower the signal. The essentials:
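Transient MRTU transfection of HepG2 (FuGene 6). Dose 24 h. TriZol RNA, oligo(dT) RT, PCR, 6-FAM primer extension, HpaI cut, CE. Bidirectional fit, DMSO = baseline.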

Experiment [6] in a line: ATG_M_19_TRANS: Attagene TRANS-FACTORIAL HepG2 Assay for M19 Transcription Factor (Internal Marker) (AID 2282974). The settings on record: HepG2 Attagene TRANS-FACTORIAL M19 internal marker reporter. The essentials:
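Transfected HepG2 (GAL4-UAS MRTUs), 24 h compound, TriZol RNA, DNase-treated RT, reporter PCR, FAM label, HpaI digest, CE fluorescence; gain vs DMSO.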

Experiment [7] has as its target Hepatocyte nuclear factor 4-alpha (Homo sapiens) (UniProt P41235). Description: ATG_HNF4a_TRANS: Attagene TRANS-FACTORIAL HepG2 Assay for human Hepatocyte Nuclear Factor 4 alpha (HNF4a) (AID 2282982). To be noted: HepG2 HNF4a transactivation reporter, mRNA readout. The procedure, abridged: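 HepG2 cells transiently transfected with multiplexed GAL4-UAS reporter units responsive to chimeric NR-GAL4 proteins; compound exposure 24 h. Reporter mRNA quantified by RT-PCR, 6-FAM labelling, HpaI digestion and capillary electrophoresis; gain of signal versus DMSO baseline.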

Experiment [8] addresses Nuclear receptor subfamily 1 group I member 2 (Homo sapiens) (UniProt O75469). Description: ATG_PXR_TRANS: Attagene TRANS-FACTORIAL HepG2 Assay for human Pregnane X Receptor (PXR) (AID 2283008). The essentials: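 HepG2 cells transiently transfected with multiple reporter units, here a PXR-GAL4 chimera driving a GAL4-UAS reporter; 24 h compound exposure. Reporter mRNA measured by RT-PCR, FAM labelling and capillary electrophoresis; gain of signal fitted against DMSO baseline.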

Experiment [9] deals with Retinoic acid receptor RXR-alpha (Homo sapiens) (UniProt P19793). Description: ATG_RXRa_TRANS: Attagene TRANS-FACTORIAL HepG2 Assay for human Retinoid X Receptor alpha (RXRa) (AID 2283012). The essentials:
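HepG2 cells transiently transfected with multiplexed GAL4-UAS reporter units and chimeric NR-GAL4 fusions, dosed 24 h. Reporter mRNA measured by RT-PCR, FAM labelling, HpaI digestion and capillary electrophoresis; gain-of-signal fitted relative to DMSO baseline.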

A short description of experiment [10]: ATG_M_06_CIS: Attagene CIS-FACTORIAL HepG2 Assay for M06 Transcription Factor (Internal Marker) (AID 2282950; active = hit-call score of the fitted dose curve at least 0.9, where 1 is the maximum; inactive = score below 0.9). The settings on record: HepG2 Attagene CIS-FACTORIAL M06 internal marker reporter; actives raise or lower the signal. The procedure, abridged:
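Read-out is fluorescence of labelled reporter cDNA fragments resolved by capillary electrophoresis after RT-PCR. Cells: HepG2 carrying transfected cis-promoter reporter units, treated 24 h. Gain or loss of signal fitted relative to DMSO.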

Experiment [11] is described as follows: ATG_PPRE_CIS: Attagene CIS-FACTORIAL HepG2 Assay for human Peroxisome Proliferator-activated Response Element (PPRE) (AID 2282958; active = hit-call score of the fitted dose curve at least 0.9, where 1 is the maximum; inactive = score below 0.9). To be noted: HepG2 PPRE cis-element reporter, Attagene transcription factor profiling; actives raise or lower the signal. The essentials: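 PPRE activity in HepG2: transient cis-reporter transfection, 24 h compound incubation, reporter mRNA by RT-PCR and CE fluorescence; gain/loss fitted against DMSO.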

A short description of experiment [12]: ATG_M_06_TRANS: Attagene TRANS-FACTORIAL HepG2 Assay for M06 Transcription Factor (Internal Marker) (AID 2282983).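 Note: reporter transcript level by RT-PCR then capillary electrophoresis fluorescence.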 To be noted: HepG2 Attagene TRANS M06 internal marker reporter. The essentials:
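Cells: HepG2, transient multi-reporter transfection. Exposure: 24 h. Detection: RT-PCR, 6-FAM labelling, HpaI digestion (2 h, 37 °C), capillary electrophoresis. Baseline: DMSO.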

For experiment [13], the target named is Nuclear respiratory factor 1 (Homo sapiens) (UniProt Q16656). Kind of experiment: ATG_NRF1_CIS: Attagene CIS-FACTORIAL HepG2 Assay for human Nuclear Respiratory Factor 1 (NRF1) Orphan Gene (AID 2282987; active = hit-call score of the fitted dose curve at least 0.9, where 1 is the maximum; inactive = score below 0.9). To be noted: HepG2 NRF1 cis-element reporter, Attagene multiplex; actives raise or lower the signal. The essentials: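 Measured: fluorescent reporter-specific RT-PCR products from transfected HepG2 cells, separated by capillary electrophoresis. Exposure lasted 24 h. Analysis used bidirectional curve fitting with DMSO as negative control.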

In experiment [14] the target is human Retinoid X Receptor beta (RXRb), RXRB (gene 6257) (UniProt P28702). Kind of experiment: ATG_RXRb_TRANS: Attagene TRANS-FACTORIAL HepG2 Assay for human Retinoid X Receptor beta (RXRb) (AID 2283013). The essentials:
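HepG2 cells transiently transfected with multiplexed reporter units driven by GAL4-UAS and exogenous chimeric NR-Gal4 proteins; treated 24 h. Reporter mRNA measured by RT-PCR, 6-FAM labelling and capillary electrophoresis; gain-of-signal fitted versus DMSO baseline.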

Experiment [15] addresses Cellular tumor antigen p53 (Homo sapiens) (UniProt P04637). Kind of experiment: TOX21_p53_BLA_p2_ratio: Tox21 HCT-116 p53 Agonism Beta-lactamase Assay, Ratio, Phase 2 (AID 2283592). The essentials:
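Gain-of-signal p53 agonism was scored from the beta-lactamase FRET ratio (460/530 nm, 405 nm excitation) in HCT116 cells treated 16 h at 37C, 5% CO2, with DMSO serving as negative control and baseline.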

Experiment [16] shares this target. Description: TOX21_p53_BLA_p3_ratio: Tox21 HCT-116 p53 Agonism Beta-lactamase Assay, Ratio, Phase 3 (AID 2283596). The procedure, abridged: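 HCT116 p53-bla cells (4000/well) given compound in DMSO (217-fold dilution) after 5 h, incubated 16 h at 37C. CCF4-AM substrate 2 h at room temperature; 460/530 nm emission ratio, gain fitted against DMSO.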
Experiment [17] shares this target. Kind of experiment: TOX21_p53_BLA_p5_ratio: Tox21 HCT-116 p53 Agonism Beta-lactamase Assay, Ratio, Phase 5 (AID 2283599). The procedure, abridged: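 HCT-116 cells carrying a p53-inducible beta-lactamase reporter were seeded at 4000 cells/well and dosed after 5 h with compound in DMSO (217-fold dilution). After 16 h at 37C, CCF4-AM substrate was added for 2 h, and the 460/530 nm emission ratio was scored as gain-of-signal versus DMSO.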

For experiment [18] the target is unchanged. Kind of experiment: TOX21_p53_BLA_p4_ratio: Tox21 HCT-116 p53 Agonism Beta-lactamase Assay, Ratio, Phase 4 (AID 2283601). The essentials: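 HCT116 cells carrying an inducible beta-lactamase reporter were plated at 4000 cells/well, rested 5 h, then exposed to compounds in DMSO (217-fold dilution) for 16 h at 37C. CCF4-AM substrate was loaded 2 h at room temperature; 460/530 nm emission ratio scored gain-of-signal versus DMSO.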

Experiment [19] in a line: ATG_NFI_CIS: Attagene CIS-FACTORIAL HepG2 Assay for human Nuclear Factor I (NFI) (AID 2282989; active = hit-call score of the fitted dose curve at least 0.9, where 1 is the maximum; inactive = score below 0.9). To be noted: HepG2 cis-regulatory reporter, NFI response element transcription; actives raise or lower the signal. The essentials: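 Transient MRTU transfection of HepG2 → 24 h chemical dosing → total RNA, oligo(dT) RT → PCR, 6-FAM primer extension, HpaI cut → capillary electrophoresis. Endpoint fitted bidirectionally relative to DMSO.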

The nature of experiment [20]: TOX21_p53_BLA_p5_viability: Viability Assessment in the Tox21 HCT-116 p53 Agonism Beta-lactamase Assay, Phase 5 (AID 2283600). The procedure, abridged: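 After the 460/530 nm beta-lactamase measurement, the wells received an ATP-detection luciferase reagent; signal was read 30 min later at RT. Compound treatment lasted 16 h on cells pre-incubated 5 h post-seeding.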

Nuclear respiratory factor 1 (Homo sapiens), sequence (Q16656 whole entry, looked up): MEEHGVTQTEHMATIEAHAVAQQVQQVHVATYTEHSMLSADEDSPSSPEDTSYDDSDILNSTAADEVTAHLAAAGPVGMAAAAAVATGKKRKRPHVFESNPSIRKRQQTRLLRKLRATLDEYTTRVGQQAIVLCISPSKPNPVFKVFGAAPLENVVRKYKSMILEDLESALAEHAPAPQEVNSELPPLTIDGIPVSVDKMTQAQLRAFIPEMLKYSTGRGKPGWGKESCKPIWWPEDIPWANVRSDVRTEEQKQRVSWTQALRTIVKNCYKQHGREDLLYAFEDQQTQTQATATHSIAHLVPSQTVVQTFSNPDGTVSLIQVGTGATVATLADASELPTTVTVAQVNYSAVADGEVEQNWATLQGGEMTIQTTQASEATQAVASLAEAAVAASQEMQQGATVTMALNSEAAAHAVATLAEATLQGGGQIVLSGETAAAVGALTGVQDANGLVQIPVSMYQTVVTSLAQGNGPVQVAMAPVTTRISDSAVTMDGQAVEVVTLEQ
Nuclear receptor subfamily 1 group I member 2 (Homo sapiens), sequence (O75469 whole entry, looked up, the tested form may be a part): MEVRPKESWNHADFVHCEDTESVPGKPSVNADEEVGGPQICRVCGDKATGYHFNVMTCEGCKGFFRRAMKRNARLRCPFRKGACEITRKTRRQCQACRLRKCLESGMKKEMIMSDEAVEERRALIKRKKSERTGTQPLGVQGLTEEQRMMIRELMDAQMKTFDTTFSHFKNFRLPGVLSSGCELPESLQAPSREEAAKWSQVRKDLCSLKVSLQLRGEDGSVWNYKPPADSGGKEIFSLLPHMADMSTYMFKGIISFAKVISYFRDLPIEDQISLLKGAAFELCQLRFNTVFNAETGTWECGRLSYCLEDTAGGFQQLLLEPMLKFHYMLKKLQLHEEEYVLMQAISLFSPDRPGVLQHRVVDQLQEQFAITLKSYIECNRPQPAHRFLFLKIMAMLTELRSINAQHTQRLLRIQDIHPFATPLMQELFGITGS
Hepatocyte nuclear factor 4-alpha (Homo sapiens), sequence (P41235 whole entry, looked up, the tested form may be a part): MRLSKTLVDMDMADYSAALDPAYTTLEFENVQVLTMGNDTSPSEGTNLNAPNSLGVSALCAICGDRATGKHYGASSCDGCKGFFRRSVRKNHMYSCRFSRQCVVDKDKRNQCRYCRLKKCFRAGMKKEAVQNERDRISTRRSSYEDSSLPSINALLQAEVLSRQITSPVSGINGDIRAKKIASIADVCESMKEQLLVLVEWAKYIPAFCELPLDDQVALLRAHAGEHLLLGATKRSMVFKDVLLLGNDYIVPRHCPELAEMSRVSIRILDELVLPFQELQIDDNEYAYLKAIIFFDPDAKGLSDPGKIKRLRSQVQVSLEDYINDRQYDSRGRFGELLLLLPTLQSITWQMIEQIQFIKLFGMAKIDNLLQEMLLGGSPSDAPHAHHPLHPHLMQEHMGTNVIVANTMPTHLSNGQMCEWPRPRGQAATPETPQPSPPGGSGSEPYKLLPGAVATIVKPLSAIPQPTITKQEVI
Cellular tumor antigen p53 (Homo sapiens), sequence (P04637 whole entry, looked up): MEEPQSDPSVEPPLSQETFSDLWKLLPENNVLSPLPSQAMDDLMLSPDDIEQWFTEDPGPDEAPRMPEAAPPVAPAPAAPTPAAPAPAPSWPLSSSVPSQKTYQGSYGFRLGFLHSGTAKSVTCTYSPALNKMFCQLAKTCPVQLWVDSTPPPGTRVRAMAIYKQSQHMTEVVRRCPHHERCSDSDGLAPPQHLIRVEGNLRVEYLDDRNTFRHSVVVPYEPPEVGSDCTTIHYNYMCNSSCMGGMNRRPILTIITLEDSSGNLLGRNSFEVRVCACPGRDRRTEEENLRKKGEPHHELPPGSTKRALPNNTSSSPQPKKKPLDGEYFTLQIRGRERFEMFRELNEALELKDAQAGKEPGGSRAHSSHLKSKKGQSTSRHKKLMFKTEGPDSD
Retinoic acid receptor RXR-alpha (Homo sapiens), sequence (P19793 whole entry, looked up, the tested form may be a part): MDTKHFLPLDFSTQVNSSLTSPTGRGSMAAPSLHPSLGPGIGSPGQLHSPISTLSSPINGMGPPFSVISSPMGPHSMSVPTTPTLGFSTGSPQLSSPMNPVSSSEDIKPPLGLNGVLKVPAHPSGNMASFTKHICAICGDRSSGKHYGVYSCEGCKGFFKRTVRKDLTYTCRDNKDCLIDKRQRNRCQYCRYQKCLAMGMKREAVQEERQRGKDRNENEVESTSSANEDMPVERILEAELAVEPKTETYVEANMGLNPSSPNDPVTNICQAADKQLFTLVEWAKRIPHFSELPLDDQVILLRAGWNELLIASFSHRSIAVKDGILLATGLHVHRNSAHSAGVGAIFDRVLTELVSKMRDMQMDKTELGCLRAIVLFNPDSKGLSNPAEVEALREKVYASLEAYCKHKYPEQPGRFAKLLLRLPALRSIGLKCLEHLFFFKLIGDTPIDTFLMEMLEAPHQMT
human Retinoid X Receptor beta (RXRb), RXRB (gene 6257), sequence (P28702 whole entry, looked up, the tested form may be a part): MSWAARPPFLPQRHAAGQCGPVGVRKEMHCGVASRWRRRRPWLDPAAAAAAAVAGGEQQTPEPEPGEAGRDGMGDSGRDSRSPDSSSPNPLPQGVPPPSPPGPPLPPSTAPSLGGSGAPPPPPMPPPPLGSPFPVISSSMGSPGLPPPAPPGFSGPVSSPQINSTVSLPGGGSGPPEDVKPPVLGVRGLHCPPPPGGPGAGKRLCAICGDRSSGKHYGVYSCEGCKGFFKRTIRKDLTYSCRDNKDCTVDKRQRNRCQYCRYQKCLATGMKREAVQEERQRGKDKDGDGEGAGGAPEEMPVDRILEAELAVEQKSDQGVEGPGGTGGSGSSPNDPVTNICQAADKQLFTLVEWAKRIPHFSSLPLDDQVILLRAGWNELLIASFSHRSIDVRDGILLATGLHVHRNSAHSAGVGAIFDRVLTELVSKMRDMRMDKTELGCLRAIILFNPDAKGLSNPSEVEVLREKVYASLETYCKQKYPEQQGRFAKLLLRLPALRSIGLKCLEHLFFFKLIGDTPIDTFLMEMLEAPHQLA

Consider `COc1ncc(F)c2nc(S(=O)(=O)Nc3c(F)cccc3F)nn12`, for which the compound was classed as inactive in experiment [1], in experiment [2], in experiment [3], in experiment [4], in experiment [5] and in experiment [6]. The compound was called inactive in experiment [7], in experiment [8] and in [9].

As usually defined, the AC50 is the concentration at which the activity in the assay is half-maximal. Consider `N#CC(c1ccccc1)c1ccccc1`, for which the compound was called inactive in [2], in experiment [3], in experiment [10], in experiment [11], in experiment [4] and in experiment [5]. Moreover, the compound was classed as inactive in [7], in [12], in experiment [13], in experiment [9], in experiment [15] and in [16]. Also, the result in [17] and in [18] was inactive. Further, the AC50 was 4.59 µM (active) in [8] and 49.1 µM (active) in experiment [14].

Regarding `CC(O)CN(CC(C)O)CC(C)O` (configuration not stated), the outcome in [3], in experiment [10], in experiment [5], in [6], in experiment [13] and in [19] was inactive. The result in [15], in [16], in experiment [17], in [20] and in [18] was inactive.

For `O=C1C=CC(=O)C=C1`, the call in experiment [1], in experiment [2], in experiment [10], in [5], in experiment [7] and in experiment [12] was inactive. Moreover, the outcome in experiment [13], in experiment [19], in [8], in [9], in [15] and in experiment [17] was inactive. Further, in [20], the compound was called inactive.

In the case of `CC(Cc1ccc(C(C)(C)C)cc1)CN1C[C@@H](C)O[C@@H](C)C1` (some centres not stated), the result in [2], in experiment [3], in [10], in experiment [11], in experiment [4] and in [5] was inactive. Besides, the compound was classed as inactive in experiment [6], in experiment [7], in experiment [12], in experiment [13], in experiment [19] and in experiment [9]. For the same compound, the outcome in experiment [14], in experiment [15], in [16], in experiment [20] and in experiment [18] was inactive. Also, in experiment [8], the half-maximal activity concentration (AC50) is 4.52 µM (active).
